This is a sample that favours compounds with a hit; in the whole collection about 11% have one here.
ALDH1A1 inh = qHTS Assay for Inhibitors of Aldehyde Dehydrogenase 1 (ALDH1A1); Aldehyde dehydrogenase 1A1 (Homo sapiens), P00352; Purified ALDH1A1, NADH fluorescence, propionaldehyde substrate; Potency, µM (series often up to 75.3 µM), actives largely listed as inhibitors; 7.3% of 220,000 active; active means well fitted inhibition curve with a large enough effect, not every such curve was filed as active; inconclusive means small, poorly fitted or top-dose-only effect, or another doubt; inactive means no such curve, though single readings can be large or run the other way
Target sequence (P00352 whole entry, looked up): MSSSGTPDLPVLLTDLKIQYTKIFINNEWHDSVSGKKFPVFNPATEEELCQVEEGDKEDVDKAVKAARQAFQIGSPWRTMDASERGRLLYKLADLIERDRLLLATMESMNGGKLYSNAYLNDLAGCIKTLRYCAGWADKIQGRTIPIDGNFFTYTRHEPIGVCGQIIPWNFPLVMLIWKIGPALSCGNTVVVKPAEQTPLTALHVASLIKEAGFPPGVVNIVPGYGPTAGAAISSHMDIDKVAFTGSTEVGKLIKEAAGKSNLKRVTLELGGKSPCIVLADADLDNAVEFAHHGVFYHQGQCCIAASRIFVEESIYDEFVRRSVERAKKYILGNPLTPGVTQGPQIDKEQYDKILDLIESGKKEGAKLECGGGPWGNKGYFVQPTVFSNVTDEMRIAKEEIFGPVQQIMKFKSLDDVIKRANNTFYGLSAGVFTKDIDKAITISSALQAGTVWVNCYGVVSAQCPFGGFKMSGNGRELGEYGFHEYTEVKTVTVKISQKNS
RGS12 GoLoco inh = qHTS Assay for Inhibitors of RGS12 GoLoco Motif Activity (Red Fluorophore); Guanine nucleotide-binding protein G(i) subunit alpha-1 (Homo sapiens), P63096; Gai1:RGS12 GoLoco peptide FP, rhodamine, 10 min; Potency, µM (top dose mostly 61.6 µM), most hits filed as inhibitors; 0.44% of 230,000 active; active means well fitted inhibition curve with a large enough effect, not every such curve was filed as active; inactive means no such curve, though single readings can be large or run the other way; further: nearly all actives have a fitted effect of over 30% in size
PNC assembly inh = High Content Assay for Compounds that inhibit the Assembly of the Perinucleolar Compartment; AID 2417, 2010; activity change (PNC), negative = inhibition, % at 10 µM; PC3M PTB-GFP, PNC prevalence imaging, 16 h; active compounds read low; 3.1% of 140,000 active;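 active means readout at or below -70, meaning at least 70% loss of cells showing the perinucleolar compartment, a nuclear body marking cancer cells; inconclusive means readout between -30 and a set limit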
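PC3M cells stably expressing PTB-GFP, 750–1000 cells/well, treated 16 h at 37 °C with compound (23 nl of library stock), in duplicate. After paraformaldehyde fixation and Hoechst stain, imaged at 20x; PNC prevalence scored by image analysis.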
HTT ATP protect = qHTS Multiplex Assay to Identify Dual Action Probes in a Cell Model of Huntington: Cytoprotection (ATP); PC12 HTT-Q103 induced, cytoprotection, ATP luminescence, 40 h; Potency, µM (highest dose often 56.4 µM), most hits filed as activators; 0.14% of 230,000 active; AID 1471, 2008; further: nearly all actives have a fitted effect of over 45% in size
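ATP quantification (ATPlite) reports survival of PC12 cells in which tebufenozide, 100 nM final, switches on Htt exon 1 with 103 glutamines linked to GFP; compounds are titrated.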
HTT aggregate = qHTS Multiplex Assay to Identify Dual Action Probes in a Cell Model of Huntington: Aggregate Formation (GFP); PC12 HttQ103-GFP aggregates, Acumen cytometry, 40 h; 1.1% of 220,000 active; AID 1688, 2009; Potency, µM (titrated, usually from 46.1 µM), most hits filed as inhibitors; further: nearly all actives have a fitted effect of over 60% in size
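Aggregates are detected as GFP objects 1–25 µm with signal 6 STDEV over background in lysates of induced PC12 cells. These carry Huntingtin exon 1 with 103 glutamines fused to GFP under an ecdysone promoter; compounds titrated.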
HPGD inh = qHTS Assay for Inhibitors of HPGD (15-Hydroxyprostaglandin Dehydrogenase); 4.3% of 150,000 active; purified HPGD, NADH fluorescence kinetic, PGE2 substrate; Potency, µM, actives largely listed as inhibitors; active means well fitted inhibition curve with a large enough effect, not every such curve was filed as active; inconclusive means small, poorly fitted or top-dose-only effect, or another doubt; inactive means no such curve, though single readings can be large or run the other way
Target sequence (P15428 whole entry, looked up): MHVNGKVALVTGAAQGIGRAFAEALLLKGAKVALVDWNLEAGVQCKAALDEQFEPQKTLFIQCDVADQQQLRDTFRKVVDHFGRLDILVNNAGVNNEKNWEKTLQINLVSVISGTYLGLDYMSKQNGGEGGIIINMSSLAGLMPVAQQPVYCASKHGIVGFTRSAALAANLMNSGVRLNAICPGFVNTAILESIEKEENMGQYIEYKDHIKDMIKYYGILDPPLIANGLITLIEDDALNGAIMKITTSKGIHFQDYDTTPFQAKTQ
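NADH formation kinetics: reaction with 30 uM PGE2 and 1 mM NAD+ (final), 20 nM enzyme, Tris-HCl pH 8 with Tween 20, after 15 min compound preincubation at room temperature. Fluorescence change, last versus first of five reads.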
Each line names hits and unclear results; the compound was inactive in the other large screens; ! = repeats disagree. Unless noted, the call rests on the fitted dose curve; in most records, active means well fitted curve in the direction sought with a large enough effect; inconclusive means small, poorly fitted or top-dose-only effect, or another doubt; inactive means no such curve, though single readings can be large; an effect the other way counts as inactive or inconclusive.

Cc1cc(C)c(S(=O)(=O)N(CC(=O)O)C2CCCCC2)c(C)c1	PNC assembly inh -97
CCc1ccc(S(=O)(=O)c2ccc(-n3nc(C)cc3N)cc2)cc1	none (no result: PNC assembly inh, HPGD inh)
Cc1cc(Br)ccc1NC(=O)CN1C(=O)C2C3CC(c4ccccc4)C(C3)C2C1=O (centres undefined)	HTT aggregate inconclusive
CN(C)/C=C(/C(=O)c1ccc(Cl)cc1)S(=O)(=O)c1ccc(Cl)cc1	none
CC(C)=CCC1(CC=C(C)C)C(=O)C(C(=O)c2ccccc2)=C2OC(C)(C)CCC2(CC=C(C)C)C1=O (centres undefined)	none (no result: RGS12 GoLoco inh, PNC assembly inh, HTT aggregate, HPGD inh)
CN(C)C=Nc1ncc2c3ccccc3n(CCN(C)C)c2c1C#N	ALDH1A1 inh inconclusive, HTT aggregate 2.8µM, HPGD inh inconclusive
CCOC(=O)c1c(NC(=S)Nc2cc([N+](=O)[O-])ccc2OC)sc2c1CCCCC2	ALDH1A1 inh inconclusive
Nn1cc(-c2ccccc2)nc1SCC(=O)Nc1ccc2c(c1)OCO2	ALDH1A1 inh 1.41µM, PNC assembly inh inconclusive
CCC(C(=O)OC)n1cnc2c(nnn2-c2cccc(Cl)c2)c1=O (centres undefined)	HTT aggregate inconclusive, HPGD inh 20µM
CCOC(=O)C1CCCN(S(=O)(=O)c2cc(OCC(=O)NC3CCCCC3)c(C)cc2Cl)C1 (centres undefined)	ALDH1A1 inh 7.1µM
c1ccc(CSc2n[nH]c(-c3ccco3)n2)cc1	PNC assembly inh inconclusive, HPGD inh 13µM
Cc1ccc(C(=O)CC2(O)C(=O)N(CN3CCOCC3)c3ccccc32)cc1 (centres undefined)	ALDH1A1 inh 14µM, HTT aggregate inconclusive
O=C(CN(CCc1ccccc1)C(=O)Cn1nnc(-c2cccs2)n1)NCc1ccco1	ALDH1A1 inh 12.6µM
Cc1ccc(N2NC(=O)/C(=C/c3ccc(-c4ccc(Cl)c(C(=O)O)c4)o3)C2=O)cc1	ALDH1A1 inh 8.91µM (no result: PNC assembly inh, HTT ATP protect, HPGD inh)
COc1ccccc1C(=O)Nc1ncc2c(n1)CC(c1ccco1)CC2=O (centres undefined)	ALDH1A1 inh 8.91µM
O=C(Nc1ccccc1CC[N+](=O)[O-])N1CCN(c2ccccc2)CC1	ALDH1A1 inh 8.9µM, HTT aggregate inconclusive (no result: PNC assembly inh, HPGD inh)
CC(=O)Nc1cccc(OCc2ccc(S(=O)(=O)Cc3ccccc3)cc2)c1	none
CC(C)C(=O)Nc1ccc(NC(=O)c2ccco2)cn1	ALDH1A1 inh 28.2µM (no result: RGS12 GoLoco inh, HPGD inh)
CS(=O)(=O)N(CC(=O)NCc1ccco1)c1ccc(OCc2ccccc2)cc1	ALDH1A1 inh 18.9µM (no result: PNC assembly inh, HPGD inh)
CCOC(=O)C1(C)NC(c2cccs2)C2C(=O)N(c3ccc(OC)cc3)C(=O)C21 (centres undefined)	none (no result: PNC assembly inh, HPGD inh)
CCOC(=O)c1c(NC(=O)c2c(-c3ccccc3)noc2C)sc(C)c1-c1ccccc1	ALDH1A1 inh inconclusive, PNC assembly inh -103, HPGD inh inconclusive
COC(=O)c1ccc(COc2ccc(/C=N/Nc3nc(C)cc(=O)[nH]3)cc2)cc1	none (no result: ALDH1A1 inh, PNC assembly inh, HPGD inh)
C[N+](C)(C)/N=C\c1ccc(O)c(O)c1	none (no result: PNC assembly inh, HTT aggregate)
CCOC(=O)/C=C/C(=O)Nc1ccc(Oc2ccccc2)cc1	ALDH1A1 inh 25µM (no result: PNC assembly inh, HPGD inh)
C=CC(=O)O	none (no result: ALDH1A1 inh, PNC assembly inh, HPGD inh)
O=C(Nc1ccn(Cc2ccc(Cl)cc2)n1)c1ccc2c(c1)OCO2	ALDH1A1 inh inconclusive, PNC assembly inh -82
COc1cc(OC)cc(OC)c1	RGS12 GoLoco inh 18µM (no result: PNC assembly inh)
O=C(CCN1CCOCC1)NNC(=S)NC(=O)c1ccccc1	none (no result: PNC assembly inh, HPGD inh)
CCCCNCc1cc(OCC)c(OCC(N)=O)cc1Br	none
CC(/C=C/C(=O)c1ccc(C)cc1)=C\c1ccccc1	none
CCc1cccc2c(-c3ccccc3)c3c(nc12)OCC3	ALDH1A1 inh inconclusive, HPGD inh inconclusive (no result: PNC assembly inh, HTT aggregate)
Cc1cc(C)n(CCc2nc(-c3ccc(C)o3)cs2)n1	ALDH1A1 inh 4µM, PNC assembly inh inconclusive, HPGD inh 25µM
Cc1ccc(S(=O)(=O)CCc2nc3ccccc3[nH]2)cc1C	none (no result: PNC assembly inh, HPGD inh)
CC(C)C(=O)NC(=S)Nc1ccc(S(=O)(=O)NC(C)(C)C)cc1	ALDH1A1 inh inconclusive, PNC assembly inh -107, HPGD inh inconclusive
C=CCOC(=O)C1=C(C)OC(N)=C(C#N)C1c1ccc2c(c1)OCO2 (centres undefined)	ALDH1A1 inh inconclusive, HPGD inh inconclusive
Cc1ccc(-c2nnc3n2N=C(c2ccc(Br)cc2)CS3)cc1	PNC assembly inh -105.7
CCOC(=O)c1sc2nc3n(c(=O)c2c1C)CCC(C)CC3 (centres undefined)	ALDH1A1 inh 11µM, HPGD inh 25µM
CC(/C=N/N1CCN(c2ccc(C)cc2)CC1)=C\c1ccccc1	PNC assembly inh inconclusive
CCCCc1nc2c(c3c1C[C@H](C)OC3)CN(S(=O)(=O)c1ccc(NC(C)=O)cc1)CC2	none (no result: PNC assembly inh, HTT aggregate)
N#Cc1nc(COc2ccccc2)oc1N1CCCCC1	ALDH1A1 inh 12.6µM, HTT aggregate inconclusive, HPGD inh inconclusive
O=C(C1=C(O)C(=O)N(c2nccs2)C1c1ccccc1)c1cc2ccccc2o1 (centres undefined)	ALDH1A1 inh 22µM, RGS12 GoLoco inh 20µM (no result: PNC assembly inh, HPGD inh)
Cc1noc(C)c1C(=O)N1CCN(CCc2ccccc2)CC1	PNC assembly inh -102
O=C(C1CCC(CNc2c(N3CCCCC3)c(=O)c2=O)CC1)N1CCCC1 (centres undefined)	none (no result: ALDH1A1 inh, PNC assembly inh, HPGD inh)
CCC(=O)OC1c2ccccc2C(=O)N1Cc1ccccc1 (centres undefined)	none
Cc1ccc(S(=O)(=O)CCC(=O)NCCN2C(=O)S/C(=C\c3ccccc3)C2=O)cc1	none (no result: RGS12 GoLoco inh, HPGD inh)
COc1ccc(N=C2SC(CC(=O)Nc3ccccc3OC)C(=O)N2Cc2ccco2)cc1 (centres undefined)	PNC assembly inh -104, HPGD inh inconclusive
COc1ccc(N2CCN(Cc3nc4c(c(=O)n(C)c(=O)n4C)n3CCc3ccccc3)CC2)cc1	ALDH1A1 inh inconclusive
COc1cccc(-n2c(SCC(=O)Nc3nccs3)nnc2-c2ccoc2C)c1	ALDH1A1 inh inconclusive, PNC assembly inh -100
COc1cc(/C=C2\CCCc3c2nc2ccccc2c3C(=O)O)cc(OC)c1O	ALDH1A1 inh 14µM (no result: PNC assembly inh, HPGD inh)
COc1cc(/C=N/NC(=O)CN2CCCCC2)ccc1OCc1ccc(Br)cc1	none
Cc1nc(NCCc2ccc(F)cc2)c(C#N)c(C)c1[N+](=O)[O-]	ALDH1A1 inh inconclusive
CNC1C(O)C(O[C@H]2C(O)[C@@H](OC3OC(CN)=CCC3N)[C@H](N)C[C@@H]2N)OC[C@]1(C)O (some centres undefined)	none (no result: PNC assembly inh, HTT aggregate)
CCOC(=O)N/N=C/c1c(C)nn(-c2ccccc2Cl)c1Cl	HPGD inh inconclusive
